GRK2 inh: inhibitors of human GRK2 displacing RNA aptamer | AID 488847 | inhibition of aptamer binding, % at 10 µM | P25098 | 330,000 tested, 0.59% active | bead flow cytometry, FAM-aptamer displacement from GRK2;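 active = inhibition of aptamer binding above 40%, roughly 3 SD of noise, on plates passing a quality check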;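 also: median bead fluorescence of bound FAM aptamer so fluorescent compounds give negative values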
Target sequence (P25098 whole entry, looked up): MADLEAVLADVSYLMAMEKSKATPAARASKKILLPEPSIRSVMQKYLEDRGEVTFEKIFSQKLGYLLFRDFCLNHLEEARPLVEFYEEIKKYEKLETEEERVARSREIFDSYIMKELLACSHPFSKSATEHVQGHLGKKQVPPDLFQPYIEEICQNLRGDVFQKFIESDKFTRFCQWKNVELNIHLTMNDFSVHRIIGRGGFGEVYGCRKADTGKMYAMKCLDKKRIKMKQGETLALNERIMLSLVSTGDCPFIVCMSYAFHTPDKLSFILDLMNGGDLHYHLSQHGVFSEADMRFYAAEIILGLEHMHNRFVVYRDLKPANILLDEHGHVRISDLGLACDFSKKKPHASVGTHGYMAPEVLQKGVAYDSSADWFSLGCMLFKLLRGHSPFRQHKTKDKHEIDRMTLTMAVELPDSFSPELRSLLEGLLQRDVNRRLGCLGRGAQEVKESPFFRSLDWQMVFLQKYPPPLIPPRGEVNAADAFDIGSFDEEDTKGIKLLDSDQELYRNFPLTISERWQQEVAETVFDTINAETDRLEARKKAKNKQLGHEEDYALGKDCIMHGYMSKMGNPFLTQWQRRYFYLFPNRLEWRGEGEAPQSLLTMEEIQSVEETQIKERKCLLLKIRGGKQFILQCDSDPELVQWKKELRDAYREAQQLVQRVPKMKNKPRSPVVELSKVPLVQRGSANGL
ATG4B inhibitor: inhibitors of human ATG4B cysteine protease; 340,000 tested, 0.51% active; Q9Y4P1; ATG4B cleavage of LC3-PLA2, NBD-HPC fluorescence, 1 h; inhibition, % at 8.33 µM; in the data active = inhibition above about 40%
Efflux pump mplx: inhibitors of Candida antifungal efflux pumps expressed in yeast. inhibition, % at 10 µM. S. cerevisiae Candida pump triplex, Nile Red efflux. AID 485275. 330,000 tested, 0.44% active;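 active = plate passing quality check with inhibition over a set limit, or well fluorescence over plate mean plus 4 SD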;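 also: Nile Red retained in pooled yeast measured as flow cytometry median fluorescence; 0% = buffer negative control and 100% = Enniatin B positive control; higher means more Nile Red kept so more efflux inhibition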
CR mimetic SO: caloric restriction mimetics inhibiting age-related superoxide in yeast. S. cerevisiae aged cells, superoxide DHE fluorescence; stronger effect = lower value. superoxide response (% of plate mean), % at 10 µM. 330,000 tested, 0.18% active;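 active = superoxide response under a set limit, about three screen SD below normal, cut at about 65% in these data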;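 also: yeast aged for seven days with compound at 30 °C before DHE staining; 100% = average MFI of all compound-treated wells on the plate with controls excluded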
Cmpd fluor yeast: compound fluorescence in yeast efflux pump counter-screen | 1,700 tested, 4% active | shares compounds with Efflux pump mplx | S. cerevisiae AD/pABC3, flow cytometry | fluorescence ratio to DMSO, % at 10 µM | AID 588517;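 active = fluorescence ratio to DMSO above its plate's cutoff, the plate mean ratio plus 5 SD, cut at about 210% in these data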;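 also: unstained yeast with no Nile Red so the signal is compound autofluorescence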
CaMdr1 efflux inh: blocks the Candida albicans Mdr1 efflux pump in yeast | shares compounds with Efflux pump mplx | S. cerevisiae AD/CaMDR1, Nile Red efflux, flow cytometry | inhibition, % at 10 µM | 1,700 tested, 1% active; in the data active = inhibition above about 26%;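 also: 0% = DMSO vehicle and 100% = reference inhibitor; higher means more Nile Red retained so more efflux inhibition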
CaCdr2 efflux inh: blocks the Candida albicans Cdr2 efflux pump in yeast. shares compounds with Efflux pump mplx. S. cerevisiae AD/CaCDR2, Nile Red retention, flow cytometry. Nile Red retention ratio vs DMSO, % at 10 µM. 1,700 tested, 4% active. AID 588520; in the data active = Nile Red retention ratio vs DMSO above about 190%;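 also: higher ratio means more blocking of Cdr2 efflux of the dye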
CaCdr1 efflux inh: inhibitors of Candida albicans Cdr1 efflux pump; shares compounds with Efflux pump mplx; S. cerevisiae AD/CaCDR1, Nile Red efflux, flow cytometry; inhibition, % at 10 µM; 1,700 tested, 1% active;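 active = inhibition above the screen-wide mean plus twice its standard deviation, cut at about 32% in these data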
The depositor's hits bear a star; nt = no result shown; + = active, no number. In the library only some 1.6% were active in any assay of this set; here they are far more common.

SMILES | GRK2 inh | ATG4B inhibitor | Efflux pump mplx | CR mimetic SO | Cmpd fluor yeast | CaMdr1 efflux inh | CaCdr2 efflux inh | CaCdr1 efflux inh
Cc1cc(C)c(NC(=O)C2CC3CCC2C3)c(C)c1 (configuration not stated) | 2.0 | 4.2 | 0.0 | 109.2 | nt | nt | nt | nt
CSc1nc(-c2cccs2)c(C#N)c(=O)[nH]1 | 1.0 | -12.4 | -0.2 | 84.1 | nt | nt | nt | nt
C/C(=N\NC(=O)CCCNc1ccccc1)c1ccncc1 | 2.0 | 3.7 | 1.1* | 91.9 | 96.6 | -0.1 | 106.3 | -0.1
COc1ccc(OCCN2C(=O)c3ccccc3C2=O)c([N+](=O)[O-])c1 | 0.0 | 4.1 | -0.2 | 99.0 | nt | nt | nt | nt
Cc1cc2nc3s/c(=C/c4ccc(-c5ccccc5C(=O)O)o4)c(=O)n3c2cc1C | 4.0 | 9.7 | 0.9* | 94.2 | 132.5 | 0.3 | 141.6 | 0.4
COc1ccc(NC(=O)N(C)C[C@H]2Oc3c(NC(=O)Nc4c(C)noc4C)cccc3C(=O)N([C@H](C)CO)C[C@@H]2C)cc1 | 3.0 | -5.8 | -0.2 | 78.4 | 100.3 | -0.3 | 109.4 | -0.1
CCOC(=O)Nc1nc(-c2ccc(Cl)cc2Cl)cs1 | 0.0 | 20.2 | 0.0 | 100.4 | nt | nt | nt | nt
COc1ccc(-c2cc(C(=O)NCCN3CCOCC3)c3ccccc3n2)cc1 | 0.0 | -3.9 | -0.1 | 100.8 | 107.9 | -0.2 | 106.0 | 0.0
CCOC(=O)/C(C#N)=C/C1=C(N2CCOCC2)C(C)(C)OCC1 | 2.0 | -4.5 | 0.9* | 95.2 | 93.7 | -0.3 | 99.3 | -0.2
CNC(=O)COC(=O)C1CCN(S(=O)(=O)c2ccc3c(c2)OCCO3)CC1 | 6.0 | 7.6 | 0.2 | 84.6 | nt | nt | nt | nt
O=C(COC(=O)c1cccc(Cl)c1Cl)NCCN1C(=O)CSC1=O | 1.0 | -2.9 | 0.0 | 103.4 | 112.4 | -0.2 | 108.3 | -0.1
CCN(CC)S(=O)(=O)c1cccc(C(=O)OCC(=O)NCCN2C(=O)CSC2=O)c1 | 1.0 | 0.9 | 0.1 | 106.9 | 92.1 | -0.3 | 84.5 | -0.1
CC1CC(CN)CC(CO)C1 (configuration not stated) | 0.0 | 3.9 | -0.1 | 97.5 | nt | nt | nt | nt
Cc1c(NC(=O)c2ncn[nH]2)cccc1-c1nc2ccccc2s1 | 3.0 | 10.3 | 6.2* | 105.8 | 101.4 | -0.3 | 97.7 | -0.1
COc1cc(C(=O)NCCN2CCN(C(=O)c3cc(OC)c(OC)c(OC)c3)CC2)cc(OC)c1OC | 9.0 | 2.9 | -0.1 | 79.3 | nt | nt | nt | nt
Cc1ccc(OCC(=O)N/N=C/c2ccncc2)cc1C | 0.0 | -7.8 | 0.2 | 107.8 | nt | nt | nt | nt
N/C(=N\OC(=O)Cc1cccc2ccccc12)c1ccccn1 | 0.0 | 1.9 | 1.2* | 115.5 | 108.6 | -0.3 | 109.4 | -0.1
CCSc1cnc(-c2ccccc2)n1CC | 1.0 | -12.2 | 0.5* | 98.9 | 86.5 | -0.3 | 98.1 | 0.0
COc1ccc(NC(=O)CSc2nnc(Cc3cccn3C)n2-c2ccc(C)cc2)cc1OC | 1.0 | 0.0 | 6.7* | 91.5 | 99.0 | -0.1 | 111.6 | 0.1
O=C(NCCO)/C(=C\c1ccc(Br)cc1)NC(=O)c1cccs1 | 0.0 | 1.7 | 7.5* | 117.2 | 103.1 | 0.1 | 96.3 | 0.0
COc1ccc(/C=C/C(=O)Nc2cccc(S(=O)(=O)N3CCCC3)c2)cc1OC | 35.0 | -10.4 | 1.1* | 107.3 | 107.9 | -0.3 | 87.9 | -0.1
Cc1cccc(NC(=O)N2CCc3ccccc3C2)c1C | 1.0 | 2.5 | 0.1 | 105.1 | nt | nt | nt | nt
O=C(COc1ccc(F)cc1)Nc1nnc(-c2ccncc2)s1 | 7.0 | 2.2 | -0.1 | 93.9 | nt | nt | nt | nt
CC(=O)NC1=NC(=O)/C(=C/c2cc(C)n(-c3ccc(NC(C)=O)cc3)c2C)S1 | 0.0 | 2.9 | 1.4* | 114.9 | 119.7 | 0.1 | 96.5 | 2.3
COc1cc(C(=O)NC(=S)Nc2ccc3c(c2)C(=O)N(C)C3=O)cc(OC)c1OC | 3.0 | -12.8 | 12.4* | 102.9 | 107.8 | -0.1 | 106.0 | 0.1
SMILES | GRK2 inh | ATG4B inhibitor | Efflux pump mplx | CR mimetic SO | Cmpd fluor yeast | CaMdr1 efflux inh | CaCdr2 efflux inh | CaCdr1 efflux inh
C[C@H](CO)N1C[C@H](C)[C@@H](CN(C)S(=O)(=O)c2cccs2)Oc2c(NC(=O)Nc3ccc4c(c3)OCO4)cccc2C1=O | 1.0 | -3.8 | -0.2 | 108.3 | 102.2 | -0.3 | 116.5 | 0.1
Fc1ccc(NC(=S)NCCc2ccc(Cl)cc2)cc1 | 0.0 | -0.7 | 1.0 | 129.8 | nt | nt | nt | nt
Cc1cc(/C=C\c2ccc3cc(N(C)C)ccc3[n+]2C)c(C)n1-c1ccccc1 | 71.0* | 5.8 | 17.3* | 158.5 | + | 37.9* | 269.7* | 19.9
CCOc1ccc(C(=O)NCC(=O)N2CCCCCCC2)cc1 | 0.0 | 2.7 | 0.1 | 91.0 | nt | nt | nt | nt
COc1ccc(-n2c(Cc3cccn3C)nnc2SCC(=O)Nc2cccc(OC)c2)cc1 | 0.0 | 1.3 | 0.0 | 105.7 | nt | nt | nt | nt
CNC(=O)N(O)C1N(c2ccccc2)C(=S)SC1(C)C (configuration not stated) | 0.0 | -1.3 | 8.0* | 92.4 | 98.6 | -0.1 | 114.1 | 0.0
CCOC(=O)c1c(-c2ccccc2)csc1NC(=O)c1cc(-c2ccccc2OC)on1 | 8.0 | 8.7 | 0.7* | 102.1 | 88.8 | -0.1 | 114.4 | 0.1
CCOc1cc(/C=N/N2CCOCC2)ccc1OCc1ccc(C(=O)OC)o1 | 5.0 | -4.9 | 0.1 | 94.0 | nt | nt | nt | nt
COc1cc2cc(CCCOC(=O)c3ccc4c(c3)OCO4)oc(=O)c2cc1OC | 1.0 | -7.8 | 0.0 | 115.5 | nt | nt | nt | nt
O=C(CCN1C(=O)[C@@H]2Cc3ccccc3CN2C1=O)N[C@H](C(=O)O)c1ccccc1 | 0.0 | -1.2 | 0.0 | 100.7 | nt | nt | nt | nt
COC(=O)Cn1cc(/C=C/c2cc[n+](C)cc2)c2ccccc21 | 0.0 | -9.6 | 0.1 | 101.8 | 173.8 | 1.0 | 141.3 | 0.6
COc1ccc(S(=O)(=O)N2CCOC2CNC(=O)C(=O)NCc2ccc3c(c2)OCO3)cc1OC (configuration not stated) | 0.0 | -0.7 | -0.1 | 99.9 | 107.8 | -0.1 | 99.7 | -0.2
O=C(Cn1cc(C(F)(F)F)ccc1=O)NCc1ccc(F)cc1 | 0.0 | 0.9 | -0.1 | 111.4 | nt | nt | nt | nt
COc1ccc(C(CCN2CCOCC2)c2c(OC)cc(OC)c3c(-c4ccccc4)cc(=O)oc23)cc1 (configuration not stated) | 0.0 | -1.2 | 1.6* | 92.2 | 95.0 | -0.2 | 85.2 | 0.0
COc1ccc(-c2cccc(CCC(=O)N3CCN(c4cc(C)ccc4C)CC3)c2)cc1 | 1.0 | -5.5 | 0.2 | 93.8 | nt | nt | nt | nt
CC(C)Sc1cc(N2CCOCC2)nc(-c2ccc(Cl)cc2)n1 | 2.0 | 8.6 | 0.0 | 99.3 | 94.0 | 0.0 | 91.1 | -0.1
O=C(CSc1nc2ccccc2c(=O)n1-c1ccc(SC(F)F)cc1)Nc1ccc(N2CCOCC2)cc1 | 0.0 | 11.0 | -0.1 | 88.5 | nt | nt | nt | nt
